Screen size: about 1,400 compounds; about 1,100 (79%) were called active. Not shown: some 20% with an inconclusive outcome. The set was probably picked from earlier hits. These entries were drawn from the full list. Unmarked numbers belong to inactive results. Calls come from the whole dose curve.
Each compound was assayed against Atrial natriuretic peptide receptor 1 (Homo sapiens) (UniProt P16066) (assay: Natriuretic polypeptide receptor (hNpr1) antagonism - Confirmation). Conditions: HEK293 hNpr1 cGMP GloSensor luminescence, ANP-stimulated; series mostly up to 57.6 µM; activity change, negative = inhibition: at the top concentration.
Atrial natriuretic peptide receptor 1 (Homo sapiens), sequence (P16066 whole entry, looked up, the tested form may be a part): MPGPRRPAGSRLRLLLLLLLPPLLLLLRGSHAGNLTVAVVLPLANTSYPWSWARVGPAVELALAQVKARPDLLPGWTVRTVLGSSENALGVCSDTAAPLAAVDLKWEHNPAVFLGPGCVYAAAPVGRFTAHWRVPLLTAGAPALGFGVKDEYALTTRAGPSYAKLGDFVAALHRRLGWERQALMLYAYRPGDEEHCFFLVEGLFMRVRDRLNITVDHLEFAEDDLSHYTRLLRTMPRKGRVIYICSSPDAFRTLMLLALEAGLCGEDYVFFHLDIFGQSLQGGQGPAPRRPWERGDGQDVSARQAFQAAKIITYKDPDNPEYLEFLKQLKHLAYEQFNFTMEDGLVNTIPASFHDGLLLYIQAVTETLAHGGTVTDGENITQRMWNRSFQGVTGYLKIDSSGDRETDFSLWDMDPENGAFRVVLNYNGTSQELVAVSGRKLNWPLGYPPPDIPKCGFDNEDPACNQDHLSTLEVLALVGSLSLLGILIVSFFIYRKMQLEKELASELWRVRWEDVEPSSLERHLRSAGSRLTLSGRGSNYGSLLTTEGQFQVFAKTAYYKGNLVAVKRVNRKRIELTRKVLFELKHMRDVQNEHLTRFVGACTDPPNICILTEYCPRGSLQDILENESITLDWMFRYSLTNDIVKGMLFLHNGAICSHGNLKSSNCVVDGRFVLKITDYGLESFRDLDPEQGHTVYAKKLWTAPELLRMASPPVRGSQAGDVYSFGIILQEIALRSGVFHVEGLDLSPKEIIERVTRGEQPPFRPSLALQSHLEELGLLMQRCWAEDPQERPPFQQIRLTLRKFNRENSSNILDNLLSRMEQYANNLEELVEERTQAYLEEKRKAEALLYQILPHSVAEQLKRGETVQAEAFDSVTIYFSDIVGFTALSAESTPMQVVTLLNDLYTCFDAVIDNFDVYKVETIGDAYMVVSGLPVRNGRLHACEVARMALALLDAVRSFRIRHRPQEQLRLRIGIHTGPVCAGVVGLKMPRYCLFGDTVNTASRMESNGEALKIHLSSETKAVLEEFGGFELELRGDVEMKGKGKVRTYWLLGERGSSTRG
Procedure: In order to identify small molecular compounds that inhibit the hNpr1 receptor we developed a high-throughput assay to measure inhibition of the guanylate cyclase activity of the receptor. cGMP production was measured using a circular permutated Firefly luciferase (FLuc) enzyme functionally linked to the cGMP binding domain of human phosphodiesterase 5 (GloSensor technology pGS-40F, (Fan, F. et al. 2008). The cGMP-sensor was expressed in human embryonic kidney 293 (HEK-293) cells and FLuc activity was measured after stimulation with hNrp agonist peptide. hNrp agonists activates the receptor's associated guanylyl cyclase (GC) domain producing cGMP which then binds to the GloSensor resulting in FLuc activation, the enzymatic activity of which can be measured as bioluminescence with addition of luciferin substrate. A cytotoxicity counter-screen using the HEK-hNpr1-cGMP-sensor cells was also performed on the follow-up compounds. F. Fan, B. F. Binkowski, B. L. Butler, P. F. Stecha, M. K. Lewis, K. V. Wood, Novel genetically encoded biosensors using firefly luciferase. ACS Chem Biol 3, 346-351 (2008).
PROTOCOL TABLES (as described by Inglese J, Shamu CE and Guy RK. 2007) SEQUENCE No. (e.g., 1, 2, 3, etc.); PARAMETER (e.g., Cells, Incubation, Reagent, etc.); VALUE and DESCRIPTION. GLOSENSOR PROTOCOL 1. Cells. Seed 1500 HEK293 cGMP-sensor cells expressing hNpr1 per well in 4uL into Greiner 1536-well white/solid bottom high base, tissue culture-treated plates. 2. Incubation. Incubate plated cells at 37C in 5% CO2, 95% RH overnight. 3. Reagent. Add 1uL per well GloSensor reagent from Promega (2% final concentration) or CO2 independent media vehicle control to respective columns of Greiner 1536-well plates. 4. Incubation. Incubate plated cells at room temperature for 2 h, protect from light. 5. Compounds. Library compounds and A-71915 control added at 23 nL per well, transferred by Pin Tool. 6. Incubation. Incubate plated cells for 30 min. at room temperature, protect from light. 7. Detector. GloSensor baseline pre-read luminescence measured using CCD-based camera (Viewlux). 8. Compound. Add 1uL of hNppA peptide to 0.1 nM final concentration to stimulate hNpr1 or CO2 independent media as vehicle control. 9. Incubation. Incubate treated cells at room temperature for 20 min., protect from light. 10. Detector. GloSensor post-hNppA luminescence measured using CCD-based camera (Viewlux). NOTES (numbers refer to Sequence numbers above) 1. HEK293 cells expressing hNpr1 and GIP/pGS-40F grown to 85-95% confluence (48-72 h) in T175 culture flasks (CO2 independent media supplemented with 10% FBS, 1% Pen/Strep antibiotics and 1 ug/mL puromycin). Trypsinize and harvest cells from T175 culture flasks and filter through 40 um cell strainer. Cells counted with Invitrogen Countess (30,000,000 - 50,000,000 cells/flask). Cells diluted to a final concentration of 375 cells/uL in CO2 independent media and a Millipore multidrop used to dispense 1500 cells per well (4uL/well) into 13 1536-well Greiner White/Solid bottom, high base tissue-culture treated (TC) plates and one Aurora 1536-well Black/Clear bottom, low base, TC plate (for visual inspection of cell health throughout the duration of the assay). 2. Cells incubated overnight at ambient temperature, 24 h. at 37C in 95% RH incubator protected from light, covered with metal lid with gas-exchange holes. 3. Prepare GloSensor Reagent (Promega): Reconstitute GloSensor luciferase substrate by adding 8.2mL Hepes buffer to 250mg substrate, mix well, protect from light and stored at -80C. Prepare a fresh 12% GloSensor solution in CO2 independent supplemented plating media (see above). Mix well and store at ambient temperature, protected from light. 1uL 12% GloSensor Luciferase Reagent added (2% final concentration) to respective columns of 13 x 1536-well Greiner plate with BioRaptr, 1uL CO2 independent plating media added to respective columns as vehicle control with BioRaptr. 4. […]
For `Cc1nn2c(c1-c1ccccc1-c1ccccc1)N(CC1CC1)CCC2`, the Potency was 2.8 µM (active). For `N#Cc1cccc(CN2CCC(C3=NC(O)c4cc(F)ccc4N3)CC2)c1` (stereo not drawn), the Potency was 15.3 µM (active). `CC(C)c1noc(-c2cn(C3CCN(C(=O)c4ccc(N(C)C)cc4)C3)nn2)n1` (stereo not drawn) was tested, and the Potency was 15.3 µM (active). `COc1ccc(CN2C(=O)CO[C@H]3CN(Cc4ccc5c(c4)OCO5)C[C@H]32)cc1` was tested, and the Potency was 31.4 µM (active). `Cc1ccc(OCc2nc(C3CCN(C(=O)CCc4nc5ccc(Cl)cc5[nH]4)CC3)no2)cc1` was tested, and the Potency was 24.3 µM (active). For `Cc1cccc(C(=O)N2CCC(Oc3ccc(-c4noc(C(C)C)n4)cc3)C2)c1` (stereo not drawn), the Potency was 27.3 µM (active). For `COc1cccc(CNC(=O)Cn2c(N(C)Cc3ccccc3)nc(C)cc2=O)c1OC`, the Potency was 24.3 µM (active). `Cc1cc(N2CCCC(Cn3cc(Cc4ccccc4)nn3)C2)nc(N)n1` (stereo not drawn) was tested, and the Potency was 6.11 µM (active). `CCc1ccc(C(=O)N2CCN(c3cc(-c4ccc(F)cc4)[nH]n3)CC2)cc1` was tested, and the Potency was 24.3 µM (active). For `COC(=O)c1cccc(NC(=O)CCNc2c(C)nc3cnccn23)c1`, the Potency was 21.7 µM (active). For `O=C(c1ccccc1)N1CCNc2cnc(Nc3cccc(C(F)(F)F)c3)nc2C1`, the Potency was 31.4 µM (active). `COc1ccc(C2Cn3nnc(C(=O)N4CCN(C(=O)c5cccc(Cl)c5)CC4)c3CO2)cc1` (stereo not drawn) was tested, and the Potency was 13.7 µM (active). In the case of `Cc1ccc2nc(C3CCCN(Cc4ccc(C#N)cc4)C3)[nH]c(=O)c2c1` (stereo not drawn), the Potency is reported as 24.3 µM (active). `COc1cccc(C2C(C(=O)Nc3ccccc3)=C(C)N=C3SC=C(CC(=O)NCC(C)C)N32)c1` (stereo not drawn) was tested, and the “activity change, negative = inhibition” value was -27.5%. With `COc1ccc(-c2noc(CC3CCN(C(=O)Cc4ccccc4)CC3)n2)cc1` the Potency was 24.3 µM (active). For `O=C1NCN(Cc2ccc(Cl)cc2)C12CCN(Cc1ccccc1)CC2`, the Potency was 15.3 µM (active). With `Cc1cc(CNC(=O)c2ccc(-c3ccccc3Cl)o2)n(C)n1` the Potency was 24.3 µM (active). With `O=[S+]1([O-])NCC2(CCCN(Cc3ccc(C(F)(F)F)cc3)C2)Oc2ncccc21` (stereo not drawn) the Potency was 24.3 µM (active). In the case of `Cc1ccc2c(c1)nc1n2[C@@H](CNS(=O)(=O)c2ccccc2)COC1`, the Potency is reported as 35.3 µM (active). For `O=C(c1ccccc1)N1CCC(C(=O)N2CCC(Cc3nc(-c4ccc(F)cc4)no3)CC2)CC1`, the Potency was 17.2 µM (active). For `Cc1noc(C)c1-c1cnc2[nH]cc(CC(=O)N3CCOCC3)c2c1`, the Potency was 31.4 µM (active). With `O=C(c1ccc2cc[nH]c2c1)N1CCC2(CC1)N=C(c1ccc(Cl)cc1)NO2` the Potency was 19.3 µM (active). For `O=c1[nH]c(C2CCCN(Cc3ccccn3)C2)nn1-c1ccc(Cl)cc1` (stereo not drawn), the Potency was 6.85 µM (active). With `O=C(NCc1nnc2cc(-c3nc(C4CC4)no3)ccn12)c1ccc(F)cc1Cl` the Potency was 17.2 µM (active). For `CC1(C(=O)NCc2ccc3c(c2)OCO3)CCc2cnc(NCc3ccccc3)nc21` (stereo not drawn), the Potency was 35.3 µM (active). `O=C(c1ccc(Cl)cc1)N1CCCC(n2cc(-c3nc(-c4ccccc4)no3)nn2)C1` (stereo not drawn) was tested, and the Potency was 19.3 µM (active). With `CC(C)c1cc(C(=O)N2CCC(n3cc(-c4ccccn4)nn3)CC2)n(C)n1` the Potency was 13.7 µM (active). `O=C(c1cc(F)ccc1Cl)N1CCN(c2cc(-c3ccc(F)cc3)[nH]n2)CC1` was tested, and the Potency was 27.3 µM (active). `COc1cccc(-c2noc(CC3CCN(C(=O)c4ccc(F)cc4)CC3)n2)c1` was tested, and the Potency was 6.11 µM (active). With `COc1cccc(NC(=O)Cn2c(N(C)Cc3ccccc3)nc(C)cc2=O)c1` the Potency was 10.9 µM (active). With `O=C(Cc1c[nH]c2ncc(-c3ccccc3F)cc12)N1CCOCC1` the Potency was 31.4 µM (active). With `CN1CCN(C(=O)C(C)(C)Oc2nn(Cc3cccc(Cl)c3)c3ccccc23)CC1` the Potency was 28 µM (active). With `CC(C)(C)c1csc(NC(=O)c2ccc3c(c2)OCCN(C2CCC2)C3)n1` the Potency was 35.3 µM (active). For `CN(Cc1csc(-c2ccccc2)n1)c1cc(C2CC(O)C2)nc(N)n1` (stereo not drawn), the Potency was 2.43 µM (active). `Cc1cccc(CN2CCc3nc(C(=O)Nc4ccc(Cl)cc4)oc3CC2)c1` was tested, and the Potency was 9.94 µM (active). For `COc1ccc(-c2noc(CC3CCN(C(=O)Cc4ccc(C)cc4)CC3)n2)cc1`, the Potency was 27.3 µM (active). In the case of `Cc1noc(C)c1-c1cc(-c2ccccc2Oc2ccccc2)cn2cncc12`, the Potency is reported as 19.8 µM (active). `O=C(c1ccccn1)N1CC(Oc2ccc(-c3noc(C4CC4)n3)cc2)C1` was tested, and the Potency was 17.2 µM (active). With `Cc1ccc(C(=O)N2CCN(c3cc(-c4ccc(Cl)cc4)[nH]n3)CC2)c(C)c1` the Potency was 6.11 µM (active). `COc1ccc(C2Cn3nnc(C(=O)N4CCN(C(=O)c5ccc(C)cc5C)CC4)c3CO2)cc1` (stereo not drawn) was tested, and the Potency was 24.3 µM (active). With `COc1ccccc1Nc1cnc2ccc(N(C)Cc3cccnc3)nn12` the Potency was 31.4 µM (active). In the case of `O=C(c1ccc(F)cc1F)N1CCN(c2cc(-c3ccc(Cl)cc3)[nH]n2)CC1`, the Potency is reported as 17.2 µM (active). With `CC(C)c1nncn1C1CCN(S(=O)(=O)c2cccc(Br)c2)CC1` the Potency was 19.3 µM (active). In the case of `Cc1nc(-c2ccncc2)ncc1C(C)Nc1ncnc(C)c1C` (stereo not drawn), the Potency is reported as 21.7 µM (active). With `CC1=NS(=O)(=O)N(C)C=C1C(=O)OCc1nc(-c2ccc(C)cc2)no1` the Potency was 10.9 µM (active). In the case of `O=C1c2cnc(-c3ccc(Cl)cc3)nc2OCCN1Cc1ccccc1`, the Potency is reported as 35.3 µM (active). For `O=C(c1ccc(F)cc1Cl)N1CCC(n2cc(-c3nc(-c4ccccc4)no3)nn2)C1` (stereo not drawn), the Potency was 4.32 µM (active). In the case of `O=C(NCC1CC1)c1nc2c(o1)CCN(Cc1cccc(F)c1F)CC2`, the Potency is reported as 28 µM (active). With `COc1ccc(-c2noc(CC3CCN(C(=O)Cc4ccc(OC)c(OC)c4)CC3)n2)cc1` the Potency was 3.43 µM (active). For `COc1ccc(CC(=O)N2CCC(Cc3nc(-c4ccccc4)no3)CC2)cc1OC`, the Potency was 12.2 µM (active). `OC1(Cc2cc(-c3ccccc3)no2)CCN(c2ncncn2)CC1` was tested, and the Potency was 7.69 µM (active). `Cc1c[nH]c(CN2CCCC(CCc3ccc(F)cc3F)C2)c(C)c1=O` (stereo not drawn) was tested, and the Potency was 3.43 µM (active). For `COc1ccc(S(=O)(=O)N2CCc3c(C(=O)NCCc4ccccn4)cccc32)cc1`, the Potency was 24.3 µM (active). In the case of `COc1ccc(CCNC(=O)c2noc(-c3ccc(C)cc3)n2)cc1OC`, the Potency is reported as 24.3 µM (active). With `CCN(CCCNC(=O)c1nnn2cc(-c3ccccc3)[nH]c(=O)c12)c1ccccc1` the “activity change, negative = inhibition” value was -27.6%. With `COc1ccc(OCC2(C)COc3ccc(C(=O)Nc4cccnc4)cc3N2)cc1` (stereo not drawn) the Potency was 35.3 µM (active). For `COc1ccc(-c2noc(CC3CCN(C(=O)CC4CCCCC4)CC3)n2)cc1`, the Potency was 10.9 µM (active). `C1CCC(COCCc2noc(C3CNC3)n2)C1` was tested, and the Potency was 21.7 µM (active).
Note: nearly all actives have a fitted effect of over 70% in size.
Potency is the fitted concentration of half-maximal effect.
